An excerpt weighted towards active compounds, which were near 18% of everything screened.
KAT2A inh – blocks human GCN5L2 histone acetyltransferase. AID 504327. GCN5L2 HAT assay, ThioGlo1 CoA-SH fluorescence. Potency, µM (highest dose often 58.9 µM), actives largely listed as inhibitors. actives 0.21% (n = 390,000)
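Preincubate 20nM GCN5L2 with compound 15 min, RT → add 50uM ThioGlo1 + 75uM H3(1-25) + 70uM acetyl-CoA → read fluorescence 0 and 20 min. Primary qHTS; fluorescent artifacts likely.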
DT40 TDP1 no CPT – qHTS for Inhibitors of human tyrosyl-DNA phosphodiesterase 1 (TDP1): qHTS in cells in absence of CPT; DT40 Tdp1-/- hTDP1 cells, no CPT, ATP luminescence, 48 h; Potency, µM (doses to about 46.2 µM), most hits filed as inhibitors; actives 15% (n = 420,000); AID 686978, 2013; further: nearly all actives have a fitted effect of over 55% in size
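No-CPT arm: Tdp1-/-;hTDP1 DT40 cells (400/well) plus compounds, incubated ≥48 hr at 37 °C. Readout CellTiter-Glo luminescence.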
PLK1 PBD block – inhibitors of human PLK1 polo-box domain binding; P53350; Plk1 PBD binding of FITC phosphopeptide, fluorescence polarization; Potency, µM, usual class: inhibitors; actives 2.8% (n = 360,000); AID 720504; further: series mostly up to about 57 µM; nearly all actives have a fitted effect of over 65% in size
TDP1 cell CPT – growth inhibition of DT40 Tdp1-/-;hTDP1 cells with camptothecin (screen for TDP1 inhibitors); actives 12% (n = 420,000); Potency, µM (top dose mostly 46.2 µM), hits mostly inhibitors; chicken DT40 Tdp1-/-;hTDP1 cells + 20 nM CPT, ATP luminescence, 48 h; AID 686979; further: nearly all actives have a fitted effect of over 55% in size
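Chicken DT40 Tdp1-/- cells stably complemented with human TDP1 were seeded at 400 cells/well in medium containing 20 nM camptothecin, exposed to pin-transferred compounds, and grown at 37 °C for at least 48 hr. Viability was read as ATP luminescence.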
TDP1 block – TDP1 (human) enzyme inhibition; Q9NUW8; recombinant TDP1, AlphaScreen DNA substrate cleavage; Potency, µM (highest dose often 130 µM), hits mostly inhibitors; actives 0.28% (n = 350,000); further: nearly all actives have a fitted effect of over 40% in size
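Here, a 5' biotin and 3' phosphotyrosine-FITC DNA oligonucleotide reports Tdp1 activity: intact substrate bridges AlphaScreen beads, while cleavage leaves a 3' phosphate and drops signal. All incubations at room temperature.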
VDR inhibitor – vitamin D3 receptor (human) inhibition; P11473; VDR-SRC2-3 peptide fluorescence polarization, 2 h; Potency, µM, actives largely listed as inhibitors; actives 0.93% (n = 400,000); AID 504847
Target sequence (P11473 whole entry, looked up): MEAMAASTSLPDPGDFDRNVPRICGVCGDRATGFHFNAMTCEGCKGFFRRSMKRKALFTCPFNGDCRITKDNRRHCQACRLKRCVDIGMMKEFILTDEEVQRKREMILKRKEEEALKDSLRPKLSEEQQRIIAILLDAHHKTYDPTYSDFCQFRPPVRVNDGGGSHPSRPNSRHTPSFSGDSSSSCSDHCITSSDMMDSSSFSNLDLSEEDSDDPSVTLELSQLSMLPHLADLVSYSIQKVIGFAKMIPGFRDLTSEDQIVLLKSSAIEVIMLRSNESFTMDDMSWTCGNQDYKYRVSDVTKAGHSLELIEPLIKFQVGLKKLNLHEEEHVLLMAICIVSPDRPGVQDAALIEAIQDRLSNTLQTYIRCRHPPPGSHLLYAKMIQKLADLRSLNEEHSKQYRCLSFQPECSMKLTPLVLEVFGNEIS
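The screen uses fluorescence polarization to detect compounds that interfere with recruitment of the SRC2-3 coactivator peptide to VDR; plates are read after 2 h at room temperature.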
A number is an active result; 0 = inactive; ? = inconclusive; - = no result shown; [ ] = another dose, or the depositor's remark. The call rests on the fitted dose curve; in most records, active means well fitted curve in the direction sought with a large enough effect; inconclusive means small, poorly fitted or top-dose-only effect, or another doubt; inactive means no such curve, though single readings can be large; an effect the other way counts as inactive or inconclusive.

SMILES	KAT2A inh	DT40 TDP1 no CPT	PLK1 PBD block	TDP1 cell CPT	TDP1 block	VDR inhibitor
Cc1ccc(C[C@H](C(=O)O)N2C(=O)c3ccc(C(=O)O)cc3C2=O)cc1	0	-	-	-	0	-
COc1cccc(CN(C)C(=O)CSCC(=O)Nc2ccc(C)cc2)c1OC	0	11.6µM	0	?	0	0
Cc1ccc2[nH]c3c(c2c1)CN(C(=O)CC1(c2ccccc2)CC(=O)N(Cc2cccnc2)C1=O)CC3 (configuration not stated)	-	16.4µM	-	?	-	-
Cc1nc(NCc2ccccc2)c2nc(-c3ccccc3)n(CCN(C)C)c2n1	-	-	-	-	0	-
O=C(C1CCC(CNS(=O)(=O)c2cccs2)CC1)N1CCCCC1 (configuration not stated)	0	?	0	0	0	0
CC(C)(C)n1nnnc1C(c1cccc(C#N)c1)N1CCCCCC1 (configuration not stated)	0	16.4µM	0	?	0	0
COc1cc(/C=C/c2ccc3ccccc3n2)cc(OC)c1OC	-	0.0708µM	-	0.159µM	-	-
CCC(C)(C)C1CCC(=NNC(=S)Nc2ccccc2)CC1 (configuration not stated)	0	14.6µM	0	?	0	0
CCN(CC)C(=O)c1sc(NC(=O)c2ccoc2C)c(C(=O)OC)c1C	0	21µM	21µM	?	0	?
Cc1noc(C)c1-c1ccc(C(=O)NCc2cccc(Cl)c2)c2occc12	-	?	0	?	-	-
CC(=O)c1cccc(NC(=O)c2ccc3c(=O)n4c(nc3c2)CCCCC4)c1	0	?	0	?	0	0
CC(Sc1nc(-c2ccccc2)c(-c2ccccc2)[nH]1)C(=O)NCC1CCCO1 (configuration not stated)	-	23µM	0	?	-	-
COc1cccc(NC(=O)N(C)C[C@@H]2OCc3cnnn3CCCC(=O)N([C@H](C)CO)C[C@@H]2C)c1	-	0	0	0	-	-
Cc1sc(NC(=O)c2ccco2)c(C(c2cccnc2)N2CCCC2)c1C (configuration not stated)	0	2.31µM	0	2.91µM	0	0
CCN(CC)C(=O)C1=C(C)N(Cc2ccccc2)C(=O)C(CC(=O)NCC2CCCCC2)C1 (configuration not stated)	-	?	0	?	-	-
Cc1nn(-c2ccccc2)c(C)c1NC(=O)COc1ccccc1C#N	-	0	0	?	-	-
COc1cccc(C(C)(O)c2nc(-c3cccc(C(F)(F)F)c3)cs2)c1 (configuration not stated)	-	?	0	?	-	-
Cc1cccnc1NC(=O)Nc1cccc(Cl)c1	0	0	0	0	0	0
O=C(CN1CCN(C(=O)C2COc3ccccc3O2)CC1)Nc1ccccc1 (configuration not stated)	0	0	0	0	0	0
CCn1cc(CN2CCC(C(=O)Nc3ccc(Oc4ccccc4F)cc3)CC2)c(C)n1	0	25.9µM	0	?	0	0
Cc1sc(NC(=O)c2ccco2)c(C(c2ccncc2)N2CCOCC2)c1C (configuration not stated)	0	?	0	0	0	0
O=c1c2ccccc2sn1-c1ccc(F)cc1	2µM	3.7µM	3µM	3.3µM	0	16µM
COc1cc(OC)c(CN2CCOc3ccc(CN4CCC(O)CC4)cc3C2)c(OC)c1	-	23µM	-	?	-	-
CC(=O)NC(Cc1c(F)c(F)c(F)c(F)c1F)C(=O)NCC(N)C(=O)c1ccccc1 (configuration not stated)	-	20µM	-	?	-	-
CCN1CCN(Cc2c3ccccc3cc3ccccc23)CC1	0	?	0	?	-	0
SMILES	KAT2A inh	DT40 TDP1 no CPT	PLK1 PBD block	TDP1 cell CPT	TDP1 block	VDR inhibitor
O=C(CSc1nc2ccc(Cl)cc2[nH]1)NCCc1ccccc1	0	21µM	0	?	0	0
CC(C)c1ccc(NC(=O)N2c3ccccc3Sc3ccccc32)cc1	0	?	-	?	-	0
CC(=O)COc1ccc2c(-c3cccc([N+](=O)[O-])c3)cc(=O)oc2c1	0	23.1µM	0	?	0	0
Cc1cc(C)nc(N2CCC(C(=O)NCCc3ccccc3)CC2)n1	0	9.2µM	0	8.2µM	0	0
CN(C)c1ccc(/C=C/c2ccnc3ccccc23)c(F)c1	-	13µM	-	?	-	-
CCC(=O)Nc1ccccc1-c1nc2ccccc2n(CC(=O)c2ccc(C)cc2)c1=O	0	0	-	0	0	0
CC(C)CC(N)c1csc(Nc2ccc(C(=O)c3ccccc3)cc2)n1 (configuration not stated)	-	16µM	0	?	-	-
O=C(CSc1ccc2c(c1)OCCO2)Nc1ccc2c(c1)OCO2	0	?	?	?	0	0
N#Cc1ccccc1OCC(=O)Nc1cccc(S(=O)(=O)N2CCCCCC2)c1	0	21µM	0	?	0	0
COc1cccc(NC(=O)c2c(C)nn(-c3cccc(C)c3)c2-n2cccc2)c1	0	?	-	?	0	0
COC(=O)[C@@H](NC(=O)N1CCc2nc(COc3ccccc3)c3c(c2C1)CO[C@@H](C)C3)C(C)C	-	-	-	-	0[21 µM]	-
Cc1ccc(S(=O)(=O)Nc2ccccc2OC(C(=O)OC(C)(C)C)C(=O)OC(C)(C)C)cc1	-	16µM	0	15µM	-	-
C=C1C(=O)OCC2C(C(=O)O)=CC3C(C)C(C)=CC123 (configuration not stated)	-	18µM	0	18µM	-	-
Cc1ccc(CN2CCc3nc(N4CCN(c5ccccc5F)CC4)ncc3C2)s1	0	0	-	0	0	0
CN1CCN(c2ncnc3c2ncn3[C@H]2CN(Cc3ccc(C(=O)O)cc3)C[C@@H](CO)O2)CC1	-	0	0	0	-	-
COc1ccc(C(C)NC(=O)c2cccc([N+](=O)[O-])c2)cc1OC (configuration not stated)	0	0	0	0	0	0
CC(=O)c1ccc(N/N=C(/C(N)=O)C2=NC(C)(C)Cc3ccccc32)cc1	0	9.2µM	0	12µM	0	0
CCc1ccc2oc(C(=O)NCc3ccncc3)c(C)c2c1	0	15µM	0	18µM	0	0
CCOC(=O)c1ccc(NC(=S)Nc2ccccc2)cc1	0	?	0	?	0	0
COc1ccc2[nH]c(=O)c(CN(Cc3ccco3)C(=O)c3ccccc3)cc2c1	0	0	0	?	0	0
COc1ccc(CCNC(=O)c2ccc3c(c2)N(Cc2ccc(F)cc2)CCS3)c(OC)c1	0	13µM	0	15µM	0	0
N#Cc1ccccc1NC(=O)C(=O)NCC(c1ccc2c(c1)OCO2)N1CCOCC1 (configuration not stated)	0	0	-	0	0	0
CCCCOCCCNC(=O)C[C@@H]1C[C@@]2(C(=O)OC)CC(C)(C)CC=C2N(Cc2cccc3ccccc23)C1=O	-	?	0	?	-	-
CCOc1ccc(CC(=O)Nc2c3c(nn2C(C)(C)C)CS(=O)(=O)C3)cc1	0	0	0	0	0	0
Cc1cccc(NC(=O)CSCC(=O)N(C)Cc2c(F)cccc2Cl)c1	0	13µM	0	?	0	0
CCC(=O)N1c2nc(C(C)C)nn2C2(CCCCC2)[C@@H]2CCCC[C@@H]21	0	4.1µM	-	8.2µM	0	0
COc1cc(-c2nnc(-c3ccccc3)o2)cc(OC)c1OC	0	11.6µM	0	16.4µM	0	0

Bioassay records deposited in PubChem BioAssay by National Center for Advancing Translational Sciences (NCATS).
